Compound activity as filed in PubChem.
A selection: hits, their analogues and other compounds. The true share with any hit is near 4.6%.
tim23-1 inh: tim23-1 yeast growth inhibition | S. cerevisiae tim23-1 growth, BacTiter-Glo luminescence, 24 h | inhibition, % at 20 µM | 330,000 compounds, 1.3% hits | AID 463212;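 active = growth inhibition of the mutant yeast at or above 50%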;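 also: temperature-sensitive mutant grown at 25 °C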
NLRP3 yeast inh: inhibitors of NALP3 inflammasome in yeast | Yeast reconstituted NLRP3/ASC/caspase-1, beta-gal luminescence, 24 h | inhibition, % at 10 µM | 330,000 compounds, 0.39% hits;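 active = inhibition of 50% or more; inactive = inhibition below 50%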
TIM10 inh: growth inhibitors of TIM10 yeast strain. S. cerevisiae TIM10 strain growth, BacTiter-Glo luminescence, 24 h. inhibition, % at 10 µM. 330,000 compounds, 1.4% hits. AID 463195;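 active = inhibition of 40% or more at the single tested concentration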;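 also: wild-type TIM10 isogenic control strain grown at permissive 25 °C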
tim10-1 inh: inhibits growth of tim10-1 mutant yeast. 330,000 compounds, 2.2% hits. inhibition, % at 20 µM. S. cerevisiae tim10-1 ts strain growth, BacTiter-Glo, 24 h. AID 463190;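 active = inhibition of at least 40%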;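 also: mutant grown at 25 °C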
SKKanGAS inh: SKKanGAS growth inhibition; S. pyogenes SKKanGAS, kanamycin growth, BacTiter-Glo, 6 h; inhibition, % at 7.5 µM; 300,000 compounds, 1.3% hits;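 active = mean replicate score, as percent of positive control median, at least 50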;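 also: strain carries kanamycin resistance gene driven by streptokinase promoter and grows in 40 µg/ml kanamycin; loss of luminescence reflects streptokinase promoter inhibition or plain growth inhibition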
TIM10 conf: confirmation of TIM10 yeast growth inhibitors; shares compounds with TIM10 inh; S. cerevisiae tim10 strain growth, BacTiter-Glo luminescence, 24 h; inhibition, % at 10 µM; 4,600 compounds, 63% hits; AID 463215;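 active = inhibition of yeast growth at or above a set limit in either of two replicates at 10 µM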; also: this counterscreen used the strain with wild-type TIM10
tim23-1 confirm: confirmation of tim23-1 mutant yeast growth inhibitors | shares compounds with tim23-1 inh | S. cerevisiae tim23-1 growth, BacTiter-Glo luminescence, 24 h | inhibition, % at 20 µM | 4,400 compounds, 83% hits | AID 463218;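 active = inhibition above about 39% in either of two replicate wells at 20 µM, limit read from the data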;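 also: temperature-sensitive tim23-1 mutant grown at 25 °C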
Large screens that a line does not name were inactive (follow-up assays come after a bar, where shown).

O=C(COc1cccc(NC(=O)c2ccco2)c1)c1ccccc1	tim23-1 inh 54, TIM10 inh 48 | TIM10 conf inactive | tim23-1 confirm 66
COc1ccc2c(C(=O)CCl)c[nH]c2c1	tim23-1 inh 53, TIM10 inh 43 | TIM10 conf inactive | tim23-1 confirm 51
CC(C)(C)NC(=S)NC(=O)C12CC3CCC(CC(C3)C1)C2	tim23-1 inh 50, TIM10 inh 45 | TIM10 conf inactive | tim23-1 confirm 59
COC(=O)c1ccc(CNCC(O)COc2ccc(-c3ccccc3)cc2)cc1 (centres undefined)	none
Fc1cccc(NC(=S)Nc2cccc3ccccc23)c1	none
COc1cc(-c2nc3ccccn3c2/N=C/c2ccccc2)ccc1O	none
c1ccc(C(CN2CCOCC2)c2ccccc2)cc1	none
CC[C@@]1(C(=O)OC)N[C@H](CN(C)C(=O)Nc2ccc(Cl)cc2)[C@@H]2C(=O)N(Cc3ccccc3)C(=O)[C@@H]21	none (no result: SKKanGAS inh)
CCc1ccc(CN(C)C(=O)c2cc(COc3ccc(-n4cncn4)cc3)on2)cc1	tim23-1 inh 54, TIM10 inh 56 | TIM10 conf 46 | tim23-1 confirm 52
N=C1S/C(=C\c2ccccc2F)C(=O)N1c1ccc(F)cc1	none
Cc1cc(C)c(OCC(=O)Nc2cccc(NC(=O)c3ccco3)c2)c(Br)c1	tim23-1 inh 55, TIM10 inh 45 | TIM10 conf inactive | tim23-1 confirm 44
Cc1ccc(NC(=O)c2cc(C)n(-c3ccccc3)c2C)cc1	tim23-1 inh 52, TIM10 inh 50 | TIM10 conf inactive | tim23-1 confirm 58
COc1ccc(C/C(N)=N/OC(=O)c2cccc([N+](=O)[O-])c2)cc1	tim23-1 inh 73, TIM10 inh 72 | TIM10 conf 86 | tim23-1 confirm 68
O=C(c1ccco1)N1CCN(c2nnc(-c3ccccc3)c3ccccc23)CC1	tim23-1 inh 51 | TIM10 conf inactive | tim23-1 confirm inactive
CCOc1cc(/C=C2/NC(=O)N(Cc3ccccc3F)C2=O)ccc1O	none
CC(OC(=O)/C=C/c1ccc2ccccc2n1)C(=O)N(C)c1ccccc1 (centres undefined)	tim23-1 inh 52, TIM10 inh 43 (no result: SKKanGAS inh) | TIM10 conf 42 | tim23-1 confirm 53
CC(C)(C)OC(=O)C[C@H]1C/C=C\C[C@H](CC(=O)NCCO)C(=O)NC[C@@H](c2ccccc2)OC1=O	none (no result: SKKanGAS inh)
Oc1ccccc1-c1nc(NC2CCCC2)c2ccccc2n1	tim23-1 inh 64, TIM10 inh 44 | TIM10 conf 35 | tim23-1 confirm 58
COc1ccc(C(=O)O/N=C(\N)Cc2ccc(Cl)cc2)cc1OC	tim23-1 inh 68, TIM10 inh 79 | TIM10 conf 86 | tim23-1 confirm 49
CCc1c(C2(O)CCCCC2)[nH]c2cc(C(F)(F)F)ccc12	tim23-1 inh 67, TIM10 inh 51 | TIM10 conf 61 | tim23-1 confirm inactive
O=C(Nc1ccc2c(c1)nc1n2CCN(Cc2ccccc2)C1)c1cccs1	tim23-1 inh 53, TIM10 inh 67 | TIM10 conf 57 | tim23-1 confirm 73
COc1cc(/C=C/C(=O)OCC(=O)c2c(N)n(C)c(=O)n(C)c2=O)ccc1OC(F)F	none
COc1ccc(C(N)=O)c(OCC(=O)Nc2cc(C)on2)c1	none (no result: SKKanGAS inh)
O=C(Nc1ccc(Oc2cccc3ccccc23)cc1)c1ccco1	tim23-1 inh 58, TIM10 inh 40, SKKanGAS inh 79 | TIM10 conf inactive | tim23-1 confirm 77
COc1cccc(C(=O)Oc2ccccc2/C=C\C(=O)c2cc3ccccc3o2)c1	none (no result: tim23-1 inh, NLRP3 yeast inh, TIM10 inh, tim10-1 inh)
Cc1ccccc1-c1nnc(SC(C)C(=O)NC2CCCC2)o1 (centres undefined)	none (no result: SKKanGAS inh)
NC(=O)c1cc(Br)cc(C2CCCCC2)c1O	tim23-1 inh 65, TIM10 inh 53 | TIM10 conf 76 | tim23-1 confirm inactive
CC(=O)Nc1ccc(NC(=O)c2nc(S(=O)(=O)Cc3ccccc3)ncc2Cl)cc1	none
CN1CCN(c2ccc(NC(=S)NC(=O)c3cccc4ccccc34)cc2)CC1	none
O=C(COC(=O)C(O)c1ccccc1)NC12CC3CC(CC(C3)C1)C2 (centres undefined)	none
C(=N\Nc1nc2ccccc2[nH]1)/c1cccc2cccnc12	tim23-1 inh 55, TIM10 inh 67 | TIM10 conf 55 | tim23-1 confirm 48
CC(=O)Nc1ccc(/C=C2\CCc3ccccc3C2=O)cc1	tim23-1 inh 61, TIM10 inh 41 | TIM10 conf 36 | tim23-1 confirm 46
CC1=C(C)/C(=N/OC(=O)c2cccc([N+](=O)[O-])c2)C=CC1=O	tim23-1 inh 62, TIM10 inh 41 | TIM10 conf inactive | tim23-1 confirm 86
O=C1CCCCCN1Sc1ccccc1	tim23-1 inh 58, TIM10 inh 51 | TIM10 conf 35 | tim23-1 confirm inactive
Cc1ccc(C)c(NC(=S)NCc2ccccc2)c1	none
O/C(=C\c1nc2ccccc2nc1/C=C(\O)c1ccccc1)c1ccccc1	tim23-1 inh 63, TIM10 inh 45 | TIM10 conf 54 | tim23-1 confirm 68
CCCCCCn1c(-c2ccco2)nc2oc3cc(OC)ccc3c(=O)c2c1=O	tim23-1 inh 50, TIM10 inh 45 | TIM10 conf inactive | tim23-1 confirm 37
Cc1cc(C(=O)O/N=C(\N)c2ccncc2)ccc1[N+](=O)[O-]	none
CCOc1nc(-c2ccccc2O)nc2ccccc12	none
O=[S@]1Oc2ccccc2-c2ccccc21	tim23-1 inh 69, TIM10 inh 58 | TIM10 conf 76 | tim23-1 confirm inactive
N/C(Cc1ccc(Cl)cc1)=N\OC(=O)Cc1ccc([N+](=O)[O-])cc1	tim23-1 inh 55, TIM10 inh 77 | TIM10 conf inactive | tim23-1 confirm 72
COc1ccc(-n2c(NN)nc3sc4c(c3c2=O)CCCC4)cc1	tim23-1 inh 70, TIM10 inh 49 | TIM10 conf inactive | tim23-1 confirm 62
Cc1ccc(S(=O)(=O)Nc2cccc3cccnc23)cc1	SKKanGAS inh inconclusive
S=C(NCc1ccccn1)Nc1ccccc1	none
Cc1[nH]c2ccccc2c1N=Nc1ccccc1F	tim23-1 inh 72, TIM10 inh 50 | TIM10 conf 55 | tim23-1 confirm inactive
COc1ccc(Cl)cc1C(=O)O/N=C(\N)c1ccc(Cl)cc1	tim23-1 inh 89, TIM10 inh 79 | TIM10 conf 83 | tim23-1 confirm 44
O=C(Nc1ccc2c(c1)CCC2)c1cccs1	tim23-1 inh 53, TIM10 inh 45 | TIM10 conf 35 | tim23-1 confirm 49
Clc1ccc2oc(-c3ccccc3)nc2c1	none
O=C(Nc1ccc(NC(=O)c2ccc([N+](=O)[O-])o2)cc1Cl)c1ccco1	none
CC12CC3CC(C)(C1)CC(C(=O)NC(=S)N1CCCCC1)(C3)C2	tim23-1 inh 51, TIM10 inh 41 | TIM10 conf inactive | tim23-1 confirm inactive
